The record followed here is PubChem BioAssay AID371 (SRMLSC, 2006).

Each structure is given as a SMILES string. The whole screen tested about 3,300 compounds, of which about 280 (8.5%) were called active.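 How the source made its calls: active means mean growth inhibition over the two runs of 50% or more; inactive means mean growth inhibition under 50%.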 What follows is part of a selection rich in actives, with near analogues and random picks from the rest.

A short description of this test: A549 NSCLC cell proliferation inhibitors – ATP luminescence, human non-small cell lung line, primary screen (AID 371).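 Further: compound exposure lasted 72 h before the ATP read; 0% = untreated cell signal and 100% = no luminescence left.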 As to conditions: at 10 µM, stronger effect = higher value.
As to `CCOC(=O)C1CCN(c2nc3ccccc3nc2C(C#N)C(=O)NCCc2ccccc2)CC1` (centres undefined), the growth inhibition is 30.8% (inactive). The value for `CCCSc1nnc2n(-c3ccccc3OC)c(=O)c3c4c(sc3n12)CCC4` was 15.6% (inactive). To `COc1ccc2nc(SCC(=O)O)nc(C)c2c1` belongs -2.56% (inactive). The value for `C=C(C)CSc1nnc2n(C)c(=O)c3c4c(sc3n12)CCC4` was 20.2% (inactive); that for `CCOC(=O)c1c(C(F)(F)C(F)(F)C(F)(F)C(F)(F)F)n[nH]c1C` was 91.1% (active); that for `COc1cccc(OC)c1OCC(C)CNCC1CCCO1` (centres undefined) was 3.8% (inactive).

For `CC1CCN(c2[nH]c(=S)c(C#N)c3c2CCCC3)CC1`, the growth inhibition is 56% (active). To `CC(=O)Oc1cccc2c1C(=O)c1c(OC(C)=O)cc(C(=O)O)cc1C2=O` belongs 57.8% (active); to `COc1ccc(/C(O)=C2\C(=O)C(=O)N(c3cc(C)on3)C2c2ccccc2OC)cc1C` (centres undefined), 7.8% (inactive); to `COC(=O)COc1ccc(Oc2nc(SC)nc(N(C)C)n2)nn1`, -1.19% (inactive). To `CCC(C(=O)Nc1ncn[nH]1)(C(F)(F)F)C(F)(F)F` belongs 2.05% (inactive).

In the case of `O=C(O)C1CCCCN1S(=O)(=O)c1cccc2nsnc12` (centres undefined), the growth inhibition is -0.55% (inactive). To `c1ccc(C2Nc3ccccc3-c3nc4ccccc4n32)nc1` (centres undefined) belongs 26% (inactive); to `C=CCSc1nnc2n(-c3ccccc3OC)c(=O)c3c4c(sc3n12)CCC4`, 19.2% (inactive).

On to `Cc1nn(-c2ccccc2)c2c1C(c1ccc(F)cc1F)C(C#N)=C(N)O2` (centres undefined), for which the growth inhibition was 17% (inactive). The value for `CC(C)OC(=O)C(C#N)c1nc2ccccc2nc1N1CCCC1` (centres undefined) was 18.3% (inactive); that for `CCN(CC)CCn1c(O)c(N=O)c2ccccc21` was 2.91% (inactive); that for `CC1(C)CNC(=O)c2sc(N3CCOCC3)nc2C1` was 21.1% (inactive). To `O=c1c(-c2ccc3c(c2)OCCO3)c(C(F)(F)F)oc2cc(O)cc(O)c12` belongs 71.1% (active); to `CCCOc1ccccc1C(=O)NCCCC(=O)O`, -12.4% (inactive).

Consider `CCC(C(=O)OCCN(CC)CC)c1ccccc1` (centres undefined), for which the growth inhibition is 5.51% (inactive). The value for `O=C1C(=O)N(CCN2CCOCC2)C(c2ccccn2)/C1=C(/O)c1ccccc1` (centres undefined) was 4.51% (inactive). The value for `CC1(C)CC(=O)C(C=NCCN2CCN(C(=O)C34CC5CC(CC(C5)C3)C4)CC2)=C(O)C1` was 3.05% (inactive); that for `COc1cccc(/C(O)=C2\C(=O)C(=O)N(c3ccccn3)C2c2ccccc2OC)c1` (centres undefined) was 6.79% (inactive); that for `Cc1ccc(-c2nn(CCC(=O)NCC3CCCO3)c(=O)c3ccccc23)cc1` (centres undefined) was 17.4% (inactive).

As to `Clc1ccc(Cn2c(CN3CCCC3)nc3ccccc32)cc1`, the growth inhibition was 29.6% (inactive). To `CCOC(=O)CC(C#N)c1cn(C)c2ccccc12` (centres undefined) belongs 3.83% (inactive); to `CCN1CCc2c(C#N)c(NCc3ccccc3)nc(N(CC)CC)c2C1`, 67.3% (active); to `CC1(C)CC(=O)C(CCCN2C(=O)c3ccccc3C2=O)C(=O)C1`, 0.69% (inactive).
